# In ChEMBL document CHEMBL1961873, “Compounds: GSK PKIS; Assays: Nanosyn kinase panel” (2012):
# Key:
# [1] = target: Serine/threonine-protein kinase MRCK alpha (Homo sapiens) (UniProt Q5VT25); settings: at 0.1 µM
# [2] = target: Serine/threonine-protein kinase MRCK alpha (Homo sapiens) (UniProt Q5VT25); settings: at 1 µM
# [3] = target: Serine/threonine-protein kinase MRCK beta (Homo sapiens) (UniProt Q9Y5S2); settings: at 0.1 µM
# [4] = target: Serine/threonine-protein kinase MRCK beta (Homo sapiens) (UniProt Q9Y5S2); settings: at 1 µM
# [5] = target: Ribosomal protein S6 kinase alpha-5 (Homo sapiens) (UniProt O75582); settings: at 0.1 µM
# [6] = target: Ribosomal protein S6 kinase alpha-5 (Homo sapiens) (UniProt O75582); settings: at 1 µM
# [7] = target: Ribosomal protein S6 kinase alpha-4 (Homo sapiens) (UniProt O75676); settings: at 0.1 µM
# [8] = target: Ribosomal protein S6 kinase alpha-4 (Homo sapiens) (UniProt O75676); settings: at 1 µM
# [9] = target: Ribosomal protein S6 kinase beta-1 (Homo sapiens) (UniProt P23443); settings: at 0.1 µM
# [10] = target: Ribosomal protein S6 kinase beta-1 (Homo sapiens) (UniProt P23443); settings: at 1 µM
# [11] = target: T1, 3-phosphoinositide-dependent protein kinase 1 (Homo sapiens) (UniProt O15530); settings: at 0.1 µM;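 further: values are mean inhibition of PDK1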
# T1 sequence (whole entry): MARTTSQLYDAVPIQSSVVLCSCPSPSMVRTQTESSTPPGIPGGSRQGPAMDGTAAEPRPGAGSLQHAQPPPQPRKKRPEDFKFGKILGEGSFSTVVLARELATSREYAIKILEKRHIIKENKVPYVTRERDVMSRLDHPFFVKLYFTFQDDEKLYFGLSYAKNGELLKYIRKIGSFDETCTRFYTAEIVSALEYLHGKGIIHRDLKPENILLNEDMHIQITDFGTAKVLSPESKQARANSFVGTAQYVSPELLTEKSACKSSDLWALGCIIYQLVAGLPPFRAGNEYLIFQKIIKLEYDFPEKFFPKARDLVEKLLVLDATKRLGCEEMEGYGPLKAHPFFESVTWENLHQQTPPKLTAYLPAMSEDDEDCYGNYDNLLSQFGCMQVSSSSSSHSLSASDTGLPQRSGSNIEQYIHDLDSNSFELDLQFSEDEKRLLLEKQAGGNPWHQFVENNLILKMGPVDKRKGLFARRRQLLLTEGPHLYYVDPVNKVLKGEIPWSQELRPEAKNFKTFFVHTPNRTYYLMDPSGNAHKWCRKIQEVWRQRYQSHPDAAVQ
# [12] = target: cAMP-dependent protein kinase catalytic subunit alpha (Homo sapiens) (UniProt P17612); settings: at 0.1 µM
# [13] = target: Protein kinase C alpha type (Homo sapiens) (UniProt P17252); settings: at 0.1 µM
# [14] = target: Protein kinase C alpha type (Homo sapiens) (UniProt P17252); settings: at 1 µM
# [15] = target: Protein kinase C beta type (Homo sapiens) (UniProt P05771); settings: at 0.1 µM
# [16] = target: Protein kinase C beta type (Homo sapiens) (UniProt P05771); settings: at 1 µM
# [17] = target: Protein kinase C eta type (Homo sapiens) (UniProt P24723); settings: at 0.1 µM
# [18] = target: Protein kinase C eta type (Homo sapiens) (UniProt P24723); settings: at 1 µM
# [19] = target: Protein kinase C gamma type (Homo sapiens) (UniProt P05129); settings: at 0.1 µM;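 further: values are mean percent inhibition of PKC gamma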
# [20] = target: cAMP-dependent protein kinase catalytic subunit alpha (Homo sapiens) (UniProt P17612); settings: at 1 µM
# Sequence of Ribosomal protein S6 kinase alpha-5 (Homo sapiens) (O75582 whole entry, looked up): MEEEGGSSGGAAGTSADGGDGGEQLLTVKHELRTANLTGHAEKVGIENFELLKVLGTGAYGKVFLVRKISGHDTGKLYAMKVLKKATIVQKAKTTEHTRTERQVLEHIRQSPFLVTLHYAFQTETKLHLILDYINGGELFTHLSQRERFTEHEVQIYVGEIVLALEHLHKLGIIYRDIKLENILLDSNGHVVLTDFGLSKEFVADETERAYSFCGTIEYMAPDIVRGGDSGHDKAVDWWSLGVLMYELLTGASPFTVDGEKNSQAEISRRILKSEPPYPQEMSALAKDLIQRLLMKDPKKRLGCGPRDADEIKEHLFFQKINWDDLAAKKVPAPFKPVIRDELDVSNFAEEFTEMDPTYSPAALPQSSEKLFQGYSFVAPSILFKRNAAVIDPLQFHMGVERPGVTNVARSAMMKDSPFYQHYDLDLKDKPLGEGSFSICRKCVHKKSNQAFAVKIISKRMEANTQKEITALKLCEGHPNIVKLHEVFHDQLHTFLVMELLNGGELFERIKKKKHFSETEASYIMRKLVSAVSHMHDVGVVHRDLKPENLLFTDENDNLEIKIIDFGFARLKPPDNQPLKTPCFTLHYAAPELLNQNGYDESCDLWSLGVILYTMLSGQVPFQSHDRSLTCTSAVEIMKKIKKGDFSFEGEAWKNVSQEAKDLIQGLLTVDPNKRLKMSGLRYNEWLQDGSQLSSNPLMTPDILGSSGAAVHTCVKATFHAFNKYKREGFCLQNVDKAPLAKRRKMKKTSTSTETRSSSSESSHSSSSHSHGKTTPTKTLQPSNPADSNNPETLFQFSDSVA
# Sequence of Serine/threonine-protein kinase MRCK alpha (Homo sapiens) (Q5VT25 whole entry): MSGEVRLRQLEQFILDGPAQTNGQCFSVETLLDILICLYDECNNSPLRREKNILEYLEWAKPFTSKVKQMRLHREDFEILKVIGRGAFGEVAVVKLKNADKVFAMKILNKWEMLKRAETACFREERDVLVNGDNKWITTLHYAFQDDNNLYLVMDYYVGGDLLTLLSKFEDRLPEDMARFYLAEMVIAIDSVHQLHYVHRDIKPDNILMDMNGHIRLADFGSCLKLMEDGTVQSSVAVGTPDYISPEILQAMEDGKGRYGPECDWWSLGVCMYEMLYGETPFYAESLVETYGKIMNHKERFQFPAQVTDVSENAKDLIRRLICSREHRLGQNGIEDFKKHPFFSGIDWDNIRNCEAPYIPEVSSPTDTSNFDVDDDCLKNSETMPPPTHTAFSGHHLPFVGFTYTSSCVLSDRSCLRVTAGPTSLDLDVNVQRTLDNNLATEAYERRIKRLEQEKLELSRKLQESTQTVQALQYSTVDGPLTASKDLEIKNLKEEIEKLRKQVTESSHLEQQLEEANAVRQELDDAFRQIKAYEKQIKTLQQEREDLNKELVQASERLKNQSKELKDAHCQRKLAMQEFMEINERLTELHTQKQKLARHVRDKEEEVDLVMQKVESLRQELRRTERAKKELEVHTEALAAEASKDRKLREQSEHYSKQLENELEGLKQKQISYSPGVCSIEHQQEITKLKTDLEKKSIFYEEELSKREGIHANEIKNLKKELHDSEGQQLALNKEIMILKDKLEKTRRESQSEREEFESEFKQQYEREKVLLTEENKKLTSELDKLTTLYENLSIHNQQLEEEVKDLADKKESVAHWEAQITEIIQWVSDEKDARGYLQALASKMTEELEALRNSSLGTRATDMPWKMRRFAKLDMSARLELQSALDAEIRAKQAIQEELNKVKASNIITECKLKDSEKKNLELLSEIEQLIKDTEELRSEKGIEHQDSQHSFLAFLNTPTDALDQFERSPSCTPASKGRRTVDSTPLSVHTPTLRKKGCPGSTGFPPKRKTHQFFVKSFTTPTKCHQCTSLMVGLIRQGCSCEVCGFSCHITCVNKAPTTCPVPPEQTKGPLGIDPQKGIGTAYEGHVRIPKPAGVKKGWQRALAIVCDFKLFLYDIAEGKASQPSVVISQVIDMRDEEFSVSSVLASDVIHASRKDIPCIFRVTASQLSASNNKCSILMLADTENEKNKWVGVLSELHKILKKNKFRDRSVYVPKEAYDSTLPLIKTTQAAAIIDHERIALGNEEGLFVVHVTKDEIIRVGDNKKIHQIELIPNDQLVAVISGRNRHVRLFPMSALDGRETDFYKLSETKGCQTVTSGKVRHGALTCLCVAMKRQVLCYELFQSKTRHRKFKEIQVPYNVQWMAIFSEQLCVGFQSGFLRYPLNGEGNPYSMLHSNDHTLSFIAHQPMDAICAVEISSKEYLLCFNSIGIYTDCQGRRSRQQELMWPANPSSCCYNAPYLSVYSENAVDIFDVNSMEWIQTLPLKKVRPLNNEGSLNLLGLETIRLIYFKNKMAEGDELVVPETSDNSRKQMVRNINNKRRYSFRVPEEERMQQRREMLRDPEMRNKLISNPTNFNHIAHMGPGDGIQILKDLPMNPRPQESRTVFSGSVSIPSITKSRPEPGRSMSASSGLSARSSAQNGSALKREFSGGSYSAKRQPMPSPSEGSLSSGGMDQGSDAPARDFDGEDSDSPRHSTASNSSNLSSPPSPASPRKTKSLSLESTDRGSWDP
# Sequence of Ribosomal protein S6 kinase beta-1 (Homo sapiens) (P23443 whole entry, looked up): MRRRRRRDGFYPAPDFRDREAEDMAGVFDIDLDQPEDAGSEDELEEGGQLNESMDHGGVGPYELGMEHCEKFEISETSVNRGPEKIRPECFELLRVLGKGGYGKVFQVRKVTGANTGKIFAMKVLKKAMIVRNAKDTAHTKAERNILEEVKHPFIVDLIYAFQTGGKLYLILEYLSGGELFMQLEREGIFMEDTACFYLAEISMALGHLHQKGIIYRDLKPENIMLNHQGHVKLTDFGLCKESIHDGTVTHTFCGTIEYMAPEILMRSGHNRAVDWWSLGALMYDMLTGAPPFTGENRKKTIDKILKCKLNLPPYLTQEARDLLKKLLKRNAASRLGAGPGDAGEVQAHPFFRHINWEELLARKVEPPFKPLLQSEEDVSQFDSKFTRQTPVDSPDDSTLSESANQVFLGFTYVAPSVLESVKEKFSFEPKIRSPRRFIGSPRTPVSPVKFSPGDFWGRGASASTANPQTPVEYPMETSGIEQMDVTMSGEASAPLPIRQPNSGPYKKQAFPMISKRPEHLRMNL
# Sequence of Protein kinase C eta type (Homo sapiens) (P24723 whole entry): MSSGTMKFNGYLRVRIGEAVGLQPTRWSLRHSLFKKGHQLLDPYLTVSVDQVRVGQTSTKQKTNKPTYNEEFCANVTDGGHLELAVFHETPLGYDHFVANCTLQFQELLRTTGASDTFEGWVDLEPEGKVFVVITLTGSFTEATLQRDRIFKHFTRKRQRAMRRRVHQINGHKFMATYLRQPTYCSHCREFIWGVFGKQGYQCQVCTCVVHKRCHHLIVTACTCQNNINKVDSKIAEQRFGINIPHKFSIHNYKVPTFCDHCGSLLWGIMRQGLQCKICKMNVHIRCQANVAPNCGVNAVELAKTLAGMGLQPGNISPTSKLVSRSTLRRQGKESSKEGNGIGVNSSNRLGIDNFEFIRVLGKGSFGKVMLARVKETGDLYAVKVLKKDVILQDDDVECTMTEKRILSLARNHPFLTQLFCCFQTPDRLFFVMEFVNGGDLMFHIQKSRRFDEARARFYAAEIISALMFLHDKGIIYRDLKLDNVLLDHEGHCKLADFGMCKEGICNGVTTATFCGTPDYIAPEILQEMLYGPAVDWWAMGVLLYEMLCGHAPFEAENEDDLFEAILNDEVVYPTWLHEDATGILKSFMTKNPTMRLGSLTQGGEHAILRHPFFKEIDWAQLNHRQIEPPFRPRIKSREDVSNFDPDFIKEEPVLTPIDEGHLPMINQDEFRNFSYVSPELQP
# Sequence of Protein kinase C beta type (Homo sapiens) (P05771 2-671 limits assumed): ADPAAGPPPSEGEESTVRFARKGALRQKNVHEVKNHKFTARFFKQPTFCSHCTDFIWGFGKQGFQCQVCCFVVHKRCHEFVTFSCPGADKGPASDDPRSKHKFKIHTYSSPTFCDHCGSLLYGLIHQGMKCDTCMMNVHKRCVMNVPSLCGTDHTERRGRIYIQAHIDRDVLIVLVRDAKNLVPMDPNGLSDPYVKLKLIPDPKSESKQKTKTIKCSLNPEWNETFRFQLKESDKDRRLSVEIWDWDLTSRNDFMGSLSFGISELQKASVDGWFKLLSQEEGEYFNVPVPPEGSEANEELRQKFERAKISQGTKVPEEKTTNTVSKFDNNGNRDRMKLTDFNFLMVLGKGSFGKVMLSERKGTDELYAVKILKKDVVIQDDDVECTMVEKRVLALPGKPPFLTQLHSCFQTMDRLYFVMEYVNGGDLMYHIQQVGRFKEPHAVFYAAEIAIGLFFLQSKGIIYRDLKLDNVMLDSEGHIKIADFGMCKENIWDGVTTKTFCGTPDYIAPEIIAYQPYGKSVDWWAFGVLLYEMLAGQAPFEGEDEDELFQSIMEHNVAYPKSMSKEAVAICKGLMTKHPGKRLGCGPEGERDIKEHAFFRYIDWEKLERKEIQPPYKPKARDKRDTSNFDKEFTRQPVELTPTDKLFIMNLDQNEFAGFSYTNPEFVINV
SMILES,inhibition [1],inhibition [2],inhibition [3],inhibition [4],inhibition [5],inhibition [6],inhibition [7],inhibition [8],inhibition [9],inhibition [10],inhibition [11],inhibition [12],inhibition [13],inhibition [14],inhibition [15],inhibition [16],inhibition [17],inhibition [18],inhibition [19],inhibition [20]
CCn1c(-c2nonc2N)nc2c(C#CC(C)(C)O)ncc(OCC3CCNCC3)c21,3.52%,33.2%,2.36%,21.1%,2.98%,16.2%,4.39%,19.2%,3.1%,15.4%,2.18%,44.1%,-1.9%,13.4%,29.9%,64.4%,83.7%,97.8%,6.74%,–
COc1cccc(COc2cc(-n3cnc4ccccc43)sc2C(N)=O)c1,-5.2%,-1.17%,-0.37%,0.51%,0.54%,-1.08%,1.36%,-0.28%,0.45%,-0.53%,12.1%,2.47%,-0.54%,0%,-0.69%,0.94%,0.43%,1.12%,1.09%,0.86%
CCn1c(-c2nonc2N)nc2c(C#CC(C)(C)O)ncc(OC[C@@H]3CCCN3)c21,-1.54%,23.5%,2.11%,19.5%,0.57%,7.89%,3.2%,17.5%,3.87%,25.4%,0.24%,68.7%,2.42%,18.4%,30.1%,61.3%,87.1%,96.3%,9.3%,81.2%
COc1cc(C=NNc2ncnc3c2cnn3Cc2ccccc2)ccc1O,1.44%,-1.07%,1.9%,4.11%,2.29%,3%,1.75%,4.49%,-1.02%,-0.11%,-3.37%,-0.54%,-0.63%,3.5%,0.36%,3.19%,-5.63%,-0.89%,-2.68%,5.93%
COc1cccc(-n2ncc3c(N/N=C/c4ccncc4)ncnc32)c1,-0.11%,3.78%,0.53%,0.77%,3.86%,4.1%,2.47%,4.26%,2.67%,7.24%,3.34%,1.96%,2.71%,8.07%,1.63%,7.79%,4.72%,2.1%,1.76%,4.25%
NS(=O)(=O)c1ccc(-c2ccc3c(NC(=O)C4CC4)n[nH]c3c2)cc1,-0.42%,-1.48%,0.24%,1.84%,3.18%,7.98%,-0.31%,4.18%,0.95%,2.84%,2.67%,1.34%,0.82%,0.13%,-1.4%,-0.63%,3.31%,-0.1%,-1.07%,1.63%
COc1cc2c(cc1Nc1nc(Nc3ccsc3C(N)=O)c3cc[nH]c3n1)N(C(=O)CN(C)C)CCC2,-2.47%,-0.12%,-0.68%,-0.44%,2.59%,-0.04%,2.53%,-0.18%,1.15%,0.53%,0.7%,4.62%,1.91%,10.2%,-0.18%,1.94%,1.28%,3.46%,–,3.81%
NC(=O)c1sc(-n2cnc3cc(C(F)(F)F)ccc32)cc1OCc1ccccc1Br,-1.08%,-4.81%,0.07%,0.13%,0.28%,-0.19%,2.32%,1.32%,1.25%,-0.49%,2.62%,2.16%,0.19%,1.07%,0.86%,-1.32%,3.02%,-0.28%,0.48%,1.95%
Nc1nonc1-c1nc2cnccc2n1C1CCCCC1,18.6%,65.9%,29.6%,72%,76.5%,85.2%,59.6%,83%,72.6%,91.2%,0.3%,19.5%,2.45%,38.4%,31%,65.3%,42.3%,88.5%,8.45%,–
CCn1c(-c2nonc2N)nc2c(C#CC(C)(C)O)nc(O[C@@H](CN)c3ccccc3)cc21,29%,72.8%,20.8%,66.2%,8.67%,51.3%,15%,61.3%,13.1%,58.4%,3.51%,80.3%,15.8%,69.7%,44.8%,71.4%,96.3%,99%,54.7%,81.6%
CCn1c(-c2nonc2N)nc2c(C#CCN)ncc(OCCCN)c21,6.68%,13.4%,6.58%,23.4%,12.1%,51.5%,12.9%,52%,7.3%,44.7%,1.2%,7.1%,1.06%,4.21%,14.7%,47.8%,19.6%,73.4%,3.97%,–
NS(=O)(=O)c1ccc(N/C=C2\C(=O)Nc3ccc4ncsc4c32)cc1,-1.47%,10.5%,0.46%,5.66%,5.1%,12.2%,15.3%,50.9%,1.92%,13.5%,20.8%,2.9%,1.26%,3.04%,-0.49%,–,1.67%,6.53%,1.16%,6.91%
Cc1cc(-c2ccco2)cc(C)c1/C=C/c1cncc(-c2nn[nH]n2)c1,-2.3%,-3.4%,0.22%,-0.72%,-0.62%,-1.54%,0.13%,1.02%,0.97%,-0.33%,-0.25%,-2.7%,0.15%,0.97%,-0.49%,0.6%,1.26%,2.42%,0.18%,1.88%
Fc1ccc(-c2ncn(C3CCNCC3)c2-c2ccnc(Oc3ccccc3)n2)cc1,-3.2%,-1.87%,-0.1%,-0.81%,-1.31%,-2.46%,1.09%,0.21%,1.34%,7.24%,0.7%,7.46%,-3.5%,-0.8%,0.95%,8.43%,3.65%,1.37%,0.03%,43.6%
